Measurements: PubChem BioAssay AID1578 (Sanford-Burnham Center for Chemical Genomics, 2009)
Hit rate of the full screen: of about 290,000 compounds, about 3,000 (1%) were called active. The sample as a whole holds a higher share of actives than the screen did. Values without a mark were called inactive. Cut-off read from the data, not from the text of the source: active = inhibition mostly above about 36% (no sharp cut-off); inactive = mostly below about 34%.

Assay: inhibition of NOD1-driven NF-kB reporter – cell-based, luminescence, uHTS, primary screen (AID 1578);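 note: HEK-293T reporter cells stimulated with the NOD1 agonist gamma-tri-DAP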
Conditions: NOD1-driven NF-kB luciferase reporter cells, at 4 µM, hits give high values

Structure (SMILES)	inhibition
Cc1ccc(-n2nc3c(=O)n(CC(=O)NCc4ccccn4)nc(C)c3c2C)cc1	-3.4%
CC(C)Cc1nc(N2CCN(C(=O)c3ccco3)CC2)c(C#N)c2c1CCC2	-0.7%
CCOC(=O)CSc1nc2c(sc(=S)n2Cc2ccco2)c(=O)n1-c1ccc(F)cc1	14.1%
O=C(O)c1ccc2c(=O)n3c(nc2c1)/C(=C/c1ccc(C(F)(F)F)cc1)CC3	1.9%
COc1ccc(CNC(=O)C2CCCN(S(=O)(=O)c3ccc(Br)s3)C2)cc1 (stereo unspecified)	-13.3%
COCCNC(=O)c1cc(Sc2nnc(C)s2)nc2ccccc12	-10.4%
O=C(OCc1nc2ccccc2s1)c1ccc([N+](=O)[O-])o1	-43.7%
Cc1ccsc1C(=O)NNC(=O)C1CC=CCC1C(=O)O (stereo unspecified)	-25.2%
COc1ccc(/C=N/Nc2ccccc2C(=O)O)cc1Cn1cc([N+](=O)[O-])cn1	-11.8%
C=CCn1c(NC(=O)c2ccccc2Cl)c(C#N)c2nc3ccccc3nc21	28.8%
CCC(CC)=NNC(=O)c1ccccc1OCc1ccc(F)cc1	-13.1%
Cc1csc2c(N3CCN(C(=O)Nc4ccc(OC(F)(F)F)cc4)CC3)ncnc12	22.6%
Cc1cccc2nc(CSc3nc4[nH]ncc4c(=O)n3-c3ccccc3Cl)cc(=O)n12	6.5%
CC(=O)Nc1cc2nn(-c3ccccc3)nc2cc1Cl	-27.6%
CC(=O)Nc1nnc(CSCc2ccccc2F)s1	-5.5%
CCCn1c(=O)c(C(=O)NNC(=O)c2ccc(Cl)cc2Cl)c(O)c2ccccc21	-6.2%
CCOC(=O)c1[nH]ncc1CN1CCCC(C(=O)c2ccc(C(C)(C)C)cc2)C1 (stereo unspecified)	-29.3%
COc1ccc(N2CC(C(=O)Nc3ccccc3C(=O)NC3CC3)CC2=O)cc1 (stereo unspecified)	-5.8%
CCCCNC(=O)N1CCN(c2ccccc2OC)CC1	-17.5%
Cn1cc(CNCc2cn[nH]c2-c2ccc(F)cc2)c(-c2ccc3c(c2)OCCO3)n1	-22.2%
Cc1ccc(S(=O)(=O)NC(=O)Nc2ccccc2)cc1	-30.4%

Structure (SMILES)	inhibition
COc1ccccc1Oc1nc(-c2ccccc2)cc(C)c1S(C)(=O)=O	-16.2%
O=C(O)CCCCCCC1C(=O)NC(=O)N1CCC(O)C1CCCCC1 (stereo unspecified)	75.2% (active)
CCOC(=O)Cc1ccc(NC(=O)c2ccc([N+](=O)[O-])cc2)cc1	-35.6%
CC(NC(=O)c1cc(COc2ccc3ncccc3c2)on1)c1ccc(F)cc1 (stereo unspecified)	7.2%
COc1cc(/C=C(/Sc2nnc(-c3ccc(F)cc3)o2)C(=O)O)ccc1OC(F)F	-21.8%
CS(=O)(=O)N1CCN(c2ccccc2NC(=O)c2ccc(-c3ccc(Br)cc3)o2)CC1	-21.7%
COc1ccc(CCn2ccc(O)c(Cc3c(F)cccc3Cl)c2=O)cc1OC	55.5% (active)
Cc1ccc(C(=O)N/N=C(/CC(=O)c2cccs2)C(F)(F)F)cc1	70% (active)
COc1ccc(-c2c3c(cc(C)[n+]2[O-])oc2ccc(OC)cc23)cc1	-20%
O=C(CSc1nnc(-c2ccco2)o1)NC(=O)Cc1ccccc1	-4.5%
O=C(Nc1ccccc1Cl)c1ccc2ccccc2c1	-11.1%
Nc1c(N2CCN(c3ccccc3)CC2)c2ccccc2oc1=O	60.8% (active)
CC(C)N(C(=O)COC(=O)c1ccc(Cl)nc1)C(C)C	-35.6%
CCOc1ccc(CN(C)c2nc(-c3cccnc3)nc3ccccc23)cc1OC	55.2% (active)
CCCC(=O)C1=C(O)C(C(=O)OC)C(C)(C)CC1=NCCCCCC(=O)O (stereo unspecified)	-12.1%
Cc1ccc(-c2ccc(/C=C(\C#N)C(N)=S)n2C)cc1	-19.8%
O=C1CC(N2CCN(c3ccc(O)cc3)CC2)C(=O)N1c1ccc2c(c1)OCO2 (stereo unspecified)	-26.7%
OCCN1CCN(c2ncnc3ccc(Br)cc23)CC1	66.7% (active)
N#C/C(=C(/O)COC(=O)c1ccc(C#N)cc1)c1nc2ccccc2s1	-35.4%
O=c1c(Cl)c(N2CCCCC2)cnn1-c1nc2ccccc2[nH]1	74.8% (active)
Cc1ccc(SCCC(=O)NCCSCc2ccccc2C)cc1	-35.1%

Structure (SMILES)	inhibition
Cc1cc2c3c(c1)C(C)(c1ccccc1)CC(C)(C)N3C(=O)C21C(C#N)=C(N)OC2=C1C(=O)CC(C)(C)C2 (stereo unspecified)	77.1% (active)
CN1CCN(c2ncnc3sc(-c4ccccc4)cc23)CC1	32%
O=C(CCl)Nc1c[nH]c(=O)[nH]c1=O	-31.2%
O=C(CN1CCc2ccccc2C1)Nc1cc(S(=O)(=O)N2CCOCC2)ccc1N1CCOCC1	-17.8%
CS(=O)(=O)N(CCC#N)Cc1ccc(C=O)o1	-32.9%
COc1ccc(CCNC(=S)Nc2cccc(C)c2C)cc1	-19.9%
CCCc1cc(=O)[nH]c(/N=C(\N)Nc2ccccc2)n1	-6.1%
NC(=O)N/N=C/c1c(O)ccc2oc3c(c12)CCCC3	-15.5%
O=C(NCCc1csc(-c2ccccc2)n1)c1c(F)cccc1F	-19.1%
Cc1cc(N2CCN(C)CC2)nc2ccc(NC(=O)CCC(=O)NCCC(C)C)cc12	-10.6%
Cc1cc(=O)oc(C)c1C(=O)OCC(=O)c1ccc(Cl)c(Cl)c1	-32.3%
O=C(O)c1ccc2c(=O)n3c(nc2c1)/C(=C/c1ccc(F)cc1)CC3	33.3% (active)
CSCC[C@H](NC(=O)[C@H]1CC[C@H](CNC(=O)[C@@H]2CCCN2)CC1)C(=O)O	-8.2%
Cc1nn(Cc2c(F)c(F)c(F)c(F)c2F)c(C)c1NC(=O)c1c([N+](=O)[O-])c(C)nn1C	10.1%
O=C(COc1ccc2c3c(c(=O)oc2c1)CCC3)Nc1ccc(CN2CCOCC2)cc1	-11.6%
Cc1cc(C)nc(SCC(=O)Nc2ncc(C(F)(F)F)cc2Cl)n1	-28.9%
CNC(=O)NC(=O)COC(=O)CCCOc1ccc(OC)cc1	4.1%
CCS(=O)(=O)c1ccc(OC)c(N=Nc2ccc(O)c3ncccc23)c1	24.1%
Cc1ccccc1CN1CCN(CC(=O)NCc2ccco2)C1=O	-14.9%
